Data as given in publication PMC4081100, “A DNA-binding-site landscape and regulatory network analysis for NAC transcription factors in Arabidopsis thaliana”.

What was measured:
Assay in all cases: universal protein binding microarray (PBM); transcription factors of Arabidopsis thaliana; high values mean tight binding
Conditions in all cases: protein: recombinant; tags: GST; chain copies: 2; dsDNA, one strand shown
GST-ANAC092(1-176) = target: T1, GST-ANAC092(1-176) (Arabidopsis thaliana, UniProt Q9FKA0 1-176)
T1 sequence: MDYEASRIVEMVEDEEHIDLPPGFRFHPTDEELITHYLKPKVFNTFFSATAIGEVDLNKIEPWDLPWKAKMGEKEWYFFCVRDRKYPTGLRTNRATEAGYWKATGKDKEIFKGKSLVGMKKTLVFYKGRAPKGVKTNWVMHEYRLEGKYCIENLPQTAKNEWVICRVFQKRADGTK
Method in brief: (§1)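 Protein amounts were determined by A280 or anti-GST western blot after glutathione–Sepharose 4B purification of GST-tagged proteins induced in cells, with zinc acetate included for zinc-finger proteins. Duplicate runs at 200 to 500 nM final were done on custom all-10-mer Agilent 4 × 180K arrays made double-stranded by primer extension. The normalised enrichment score (E-score) over gapped and ungapped 8-mers is the measure of binding.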

GST-NTL6(1-168) = GST-NTL6(1-168) (Arabidopsis thaliana, UniProt Q9SCK6 1-168)
GST-NTL6(1-168), sequence (Q9SCK6 1-168): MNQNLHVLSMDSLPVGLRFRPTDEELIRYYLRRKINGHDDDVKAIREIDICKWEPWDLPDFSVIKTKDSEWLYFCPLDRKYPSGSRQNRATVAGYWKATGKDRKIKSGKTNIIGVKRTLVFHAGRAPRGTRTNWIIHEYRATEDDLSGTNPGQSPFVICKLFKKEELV
Method in brief: as §1

GST-ANAC019 NAC domain = target: T2, GST-ANAC019 NAC domain (Arabidopsis thaliana, UniProt Q9C932 14-162)
T2 sequence: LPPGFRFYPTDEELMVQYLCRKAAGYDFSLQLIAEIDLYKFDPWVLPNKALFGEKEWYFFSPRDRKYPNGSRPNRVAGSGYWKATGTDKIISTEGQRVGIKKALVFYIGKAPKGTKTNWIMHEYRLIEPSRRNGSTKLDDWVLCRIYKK
Method in brief: as §1

GST-ANAC055(1-171) = target: T3, GST-ANAC055(1-171) (Arabidopsis thaliana, UniProt Q9LDY8 1-171)
T3 sequence: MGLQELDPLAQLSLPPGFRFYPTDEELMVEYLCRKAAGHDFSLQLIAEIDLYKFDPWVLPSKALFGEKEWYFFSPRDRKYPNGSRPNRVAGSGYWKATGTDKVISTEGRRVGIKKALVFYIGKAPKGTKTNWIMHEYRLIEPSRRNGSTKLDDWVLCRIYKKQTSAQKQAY
Method in brief: as §1

GST-ATAF1 NAC domain = target: T4, GST-ATAF1 NAC domain (Arabidopsis thaliana, UniProt Q39013 7-158)
T4 sequence: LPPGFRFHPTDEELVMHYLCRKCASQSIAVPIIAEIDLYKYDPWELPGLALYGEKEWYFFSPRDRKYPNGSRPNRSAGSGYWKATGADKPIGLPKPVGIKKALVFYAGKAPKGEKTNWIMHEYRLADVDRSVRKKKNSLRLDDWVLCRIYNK
Method in brief: as §1

[1] = target: T5, GST-ANAC092(1-285) full length (Arabidopsis thaliana, UniProt Q9FKA0 1-285)
T5 sequence: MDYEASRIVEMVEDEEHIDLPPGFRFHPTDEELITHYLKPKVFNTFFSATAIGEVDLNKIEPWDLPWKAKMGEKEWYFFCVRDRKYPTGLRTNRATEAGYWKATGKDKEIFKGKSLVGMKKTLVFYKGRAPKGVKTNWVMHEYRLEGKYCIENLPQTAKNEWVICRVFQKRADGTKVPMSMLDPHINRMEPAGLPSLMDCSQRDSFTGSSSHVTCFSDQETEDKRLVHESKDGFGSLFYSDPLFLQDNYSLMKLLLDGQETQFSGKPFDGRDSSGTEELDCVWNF
Method in brief: as §1

GST-NAP(1-166) = target: T6, GST-NAP(1-166) (Arabidopsis thaliana, UniProt O49255 1-166)
T6 sequence: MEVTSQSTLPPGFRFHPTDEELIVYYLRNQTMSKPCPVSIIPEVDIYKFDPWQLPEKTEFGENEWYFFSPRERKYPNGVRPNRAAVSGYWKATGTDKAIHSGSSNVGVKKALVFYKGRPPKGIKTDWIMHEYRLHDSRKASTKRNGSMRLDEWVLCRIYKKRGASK
Method in brief: as §1

GST-NST2(1-184) = target: T7, GST-NST2(1-184) (Arabidopsis thaliana, UniProt Q9M274 1-184)
T7 sequence: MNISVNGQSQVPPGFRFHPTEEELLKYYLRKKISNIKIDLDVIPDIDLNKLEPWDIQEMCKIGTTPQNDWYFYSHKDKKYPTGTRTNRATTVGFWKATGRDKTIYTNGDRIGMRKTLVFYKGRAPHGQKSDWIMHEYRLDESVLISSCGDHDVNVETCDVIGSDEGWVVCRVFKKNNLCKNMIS
Method in brief: as §1

GST-NTL8 NAC domain = target: T8, GST-NTL8 NAC domain (Arabidopsis thaliana, UniProt Q9XIN7 14-156)
T8 sequence: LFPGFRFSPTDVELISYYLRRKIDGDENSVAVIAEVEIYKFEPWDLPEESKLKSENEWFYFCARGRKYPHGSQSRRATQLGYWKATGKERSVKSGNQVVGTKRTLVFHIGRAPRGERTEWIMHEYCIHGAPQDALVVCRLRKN
Method in brief: as §1

GST-SND1(1-203) = target: T9, GST-SND1(1-203) (Arabidopsis thaliana, UniProt Q9LPI7 1-203)
T9 sequence: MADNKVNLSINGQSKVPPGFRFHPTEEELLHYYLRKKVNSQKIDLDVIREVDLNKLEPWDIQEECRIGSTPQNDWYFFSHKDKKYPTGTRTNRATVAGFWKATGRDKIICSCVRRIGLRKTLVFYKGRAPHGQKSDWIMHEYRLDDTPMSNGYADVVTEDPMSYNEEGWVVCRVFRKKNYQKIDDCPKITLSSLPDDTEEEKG
Method in brief: as §1

GST-VND3 NAC domain = target: T10, GST-VND3 NAC domain (Arabidopsis thaliana, UniProt Q9FH59 12-162)
T10 sequence: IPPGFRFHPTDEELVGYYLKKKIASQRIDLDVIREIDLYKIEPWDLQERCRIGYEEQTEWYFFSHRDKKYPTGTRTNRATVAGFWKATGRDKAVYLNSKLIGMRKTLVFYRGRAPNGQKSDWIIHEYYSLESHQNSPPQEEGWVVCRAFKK
Method in brief: as §1

GST-VND7 NAC domain = target: T11, GST-VND7 NAC domain (Arabidopsis thaliana, UniProt Q9C8W9 9-158)
T11 sequence: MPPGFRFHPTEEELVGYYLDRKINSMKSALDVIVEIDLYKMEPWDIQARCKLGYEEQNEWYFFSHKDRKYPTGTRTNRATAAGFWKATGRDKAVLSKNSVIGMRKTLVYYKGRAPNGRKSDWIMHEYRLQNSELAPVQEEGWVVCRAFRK
Method in brief: as §1

Sequence	binding signal (GST-ANAC092(1-176)) [E-score]	binding signal (GST-NTL6(1-168)) [E-score]	binding signal (GST-ANAC019 NAC domain) [E-score]	binding signal (GST-ANAC055(1-171)) [E-score]	binding signal (GST-ATAF1 NAC domain) [E-score]	binding signal [1] [E-score]	binding signal (GST-NAP(1-166)) [E-score]	binding signal (GST-NST2(1-184)) [E-score]	binding signal (GST-NTL8 NAC domain) [E-score]	binding signal (GST-SND1(1-203)) [E-score]	binding signal (GST-VND3 NAC domain) [E-score]	binding signal (GST-VND7 NAC domain) [E-score]
ACGTAATA	0.425	0.176	0.351	0.375	0.276	0.434	0.346	0.298	0.142	0.387	0.377	0.273
ACGAGAAA	0.249	0.265	0.324	0.419	0.184	0.141	0.206	0.188	0.124	0.151	0.276	0.302
AACGTAAC	0.335	0.15	0.15	0.212	0.253	0.37	0.315	0.324	0.143	0.419	0.278	0.269
ACGGAAAC	0.325	0.205	0.412	0.388	0.209	0.345	0.305	0.242	0.243	0.191	0.349	0.361
CTAAGTAA	0.2	0.49	0.0529	0.0945	0.107	0.3	0.188	0.225	0.216	0.394	0.238	0.209
GCAAGGAA	0.345	0.418	0.185	0.211	0.18	0.371	0.133	0.175	0.431	0.276	0.187	0.229
GTACGAAA	0.38	0.184	0.267	0.274	0.24	0.413	0.247	0.285	0.116	0.277	0.294	0.196
ATGACGTA	0.443	0.0683	0.372	0.346	0.374	0.437	0.404	0.317	0.098	0.446	0.437	0.386
CTTAAGTA	0.154	0.416	0.0907	0.178	0.207	0.198	0.0567	0.207	0.264	0.267	0.218	0.182
GTTCCTTA	0.136	0.458	0.141	0.0564	0.151	0.237	0.117	0.139	0.329	0.376	0.249	0.147
ACGCAAGT	0.424	0.121	0.277	0.295	0.295	0.444	0.356	0.291	0.0671	0.406	0.375	0.366
ACGTTACT	0.435	0.0863	0.287	0.155	0.282	0.439	0.249	0.268	0.233	0.434	0.259	0.326
AAACGTAA	0.261	0.216	0.268	0.325	0.296	0.378	0.294	0.302	0.154	0.435	0.344	0.294
